The text below walks through data of PubChem BioAssay (NCATS).

Records with an inconclusive call do not appear. Where a call stands in place of a potency, no number is given. Unmarked numbers belong to inactive results. The source made the active and inactive calls. Calls come from the whole dose curve; as a rule, active = well fitted curve in the direction sought with a large enough effect; inconclusive = small, poorly fitted or top-dose-only effect, or another doubt; inactive = no such curve, though single readings can be large; an effect the other way counts as inactive or inconclusive.

The target in assay [1] is Cellular tumor antigen p53 (Homo sapiens) (UniProt P04637). The assay can be described thus: Primary qHTS for small molecule compounds that upregulate eGFP-tagged delta133p53alpha (in N-terminal) cells. (AID 2060322). Note: series mostly up to about 56 µM; nearly all actives have a fitted effect of over 75% in size. The note with it: NCI-H358 eGFP-delta133p53alpha fluorescence, 24 h; activation: stronger effect = higher value. A digest of the protocol: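 NCI-H358 cells pre-induced 24 h with 10 ng/ml doxycycline to express N-terminal eGFP-delta133p53alpha, then dosed 24 h at 37C without doxycycline; fixed, Hoechst-stained, GFP intensity by laser scanning cytometry, normalized to DMSO (0%) and 57.5 uM 5-azacytidine (100%).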
In general terms: In qHTS, concentration-response curves come from the screen itself.

For assay [2], the target named is Aldehyde dehydrogenase, mitochondrial (Homo sapiens) (UniProt P05091). The assay can be described thus: qHTS for Inhibitors of the Aldehyde Dehydrogenase Family (ALDH2) Primary screen (AID 2061308). Note: nearly all actives have a fitted effect of over 55% in size.

Sequence of Cellular tumor antigen p53 (Homo sapiens) (P04637 whole entry, looked up): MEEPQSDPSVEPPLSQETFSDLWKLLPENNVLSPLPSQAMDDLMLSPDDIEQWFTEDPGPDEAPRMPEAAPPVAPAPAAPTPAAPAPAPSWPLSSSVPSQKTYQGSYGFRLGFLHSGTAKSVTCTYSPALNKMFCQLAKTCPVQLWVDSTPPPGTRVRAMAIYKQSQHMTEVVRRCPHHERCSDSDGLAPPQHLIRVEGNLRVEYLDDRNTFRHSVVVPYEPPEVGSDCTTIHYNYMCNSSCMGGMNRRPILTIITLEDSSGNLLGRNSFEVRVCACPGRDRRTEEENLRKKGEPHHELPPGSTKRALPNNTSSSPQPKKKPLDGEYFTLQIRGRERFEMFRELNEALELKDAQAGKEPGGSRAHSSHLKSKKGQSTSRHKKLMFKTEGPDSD

Consider `NC(=O)c1ccc(OCC2NC(=O)C3CCCN3C2=O)cc1` (configuration not stated), for which the activation in assay [1] is -12.2%. The Potency result in assay [2] was “inactive”.

Take `CC[C@@H](Nc1c(Nc2cccc(C(=O)N(C)C)c2O)c(=O)c1=O)c1ccc(C)o1`: in assay [1], the activation is -1.43%. Also, in assay [2], the Potency entry was “inactive”.

For `C#CCCCn1cc(-c2cccc3c2N[C@@H](C)CC(=O)N3)cn1`, the activation in assay [1] was -18.8%. For the same compound, in assay [2], the Potency result was “inactive”.

On to `CC1(CO)CC(O)[C@]2(C(=O)O)CCC34CC3(C=CC3[C@]5(C)C(CC[C@]34C)C(C)(CO)[C@@H](O)[C@H](O)[C@@H]5O)C2C1` (some centres not stated), for which the activation in assay [1] was 9.92%. In addition, the Potency result in assay [2] was “inactive”.

As for `CC(C)S(=O)(=O)N[C@H]1CCOC[C@@H]1c1ccc(-c2ccc(C#N)s2)cc1`, in assay [1], the activation is -15%. For the same compound, the Potency entry in assay [2] was “inactive”.

As for `C=C1CC[C@H]2[C@@](C)(CCC(O)[C@@]2(C)CO)[C@@H]1CCC1=CCOC1=O` (some centres not stated), in assay [1], the activation was -11.5%. Also, in assay [2], the Potency result was “inactive”.

Turning to `O=C(O[C@H]1[C@@H]2C=CO[C@@H](O[C@@H]3O[C@H](CO)[C@@H](O)[C@H](O)[C@H]3O)[C@@H]2[C@@]2(CO)O[C@@H]12)c1ccc(O)c(O)c1`, the activation in assay [1] was -2.68%. The Potency result in assay [2] was “inactive”.

In the case of `O=C(c1ccc(C#Cc2cccc(F)c2)cn1)N1CC2CC2C1` (configuration not stated), the activation in assay [1] is -1%. The Potency result in assay [2] is “inactive”.

Turning to `CC1=C2C[C@H]3OC(=O)[C@H](O)[C@@]4(O)[C@@H](C)[C@@H](O)[C@H](O)C([C@@]2(C)[C@H](O)[C@@H](O)C1)[C@@]34C` (some centres not stated), the activation in assay [1] is -11.5%. The Potency entry in assay [2] was “inactive”.

Regarding `O=C(O)c1ccnc2cc(-c3nc4ccccc4n3CCN3CCCCC3)sc12`, in assay [1], the activation is -1.79%. In assay [2], the Potency result is “inactive”.

In the case of `C=C[C@H]1[C@H](O[C@@H]2O[C@H](CO)[C@@H](O)[C@H](OC(=O)/C=C/c3ccc(O)c(OC)c3)[C@H]2O)OC=C2C(=O)OCC[C@]21O`, the activation in assay [1] was -1.53%. Also, in assay [2], the Potency entry is “inactive”.
